Results filed as inconclusive are left out. Where a call stands in place of a potency, no number is given. Active and inactive are the calls of the source. Unless noted, calls come from the whole dose curve; as a rule, active = well fitted curve in the direction sought with a large enough effect; inconclusive = small, poorly fitted or top-dose-only effect, or another doubt; inactive = no such curve, though single readings can be large; an effect the other way counts as inactive or inconclusive.
Legend:
[1] = Nrf2 qHTS screen for inhibitors: Validation (AID 493153; active = well fitted inhibition curve with a large enough effect in the main read-out, with a control signal flat, not every such curve was filed as active); settings: Potency: luciferase luminescence; viability change: measured here: cytotoxicity max response
Outline: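 Dose-response validation uses reporter A549 cells with firefly luciferase under an antioxidant response element. Compounds stay on cells 18-24 h at 37°C, and luminescence indicates Nrf2-driven transcription.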

[2] = qHTS for Inhibitors of Cell Surface uPA Generation: Validation Assay (AID 493164);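 note: RAW 264.7 macrophage cells exposed to compound for 18 h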
Outline: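 RAW 264.7, 4000 cells/well, o/n plating; cpd 7-pt 1:5 dilution 2.45 nM–38.3 uM final; 18 h, 37 C/5% CO2; ATP-Lite, 5 s luminescence exposure.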

[3] = target: Galactokinase (Homo sapiens) (UniProt P51570); test: qHTS Validation Assay for Inhibitors of Human Galactokinase (GALK) (AID 493189)
Outline: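 GALK (5 nM) with 35 uM ATP and 100 uM galactose in HEPES pH 8.0 with MgCl2, NaCl, DTT and BSA. Reaction ran 1 h at room temperature. Residual ATP read by Kinase-Glo Plus luminescence.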

[4] = Validation screen for small molecules that induce DNA re-replication in SW480 colon adenocarcinoma cells (AID 504364)
Outline: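 Cells are treated 48 hr with test compound, stained 40 min with Hoechst at 37 C, and scanned for nuclear fluorescence; compounds inducing re-replication increase nuclei with elevated intensity.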

[5] = target: Peptidyl-prolyl cis-trans isomerase NIMA-interacting 1 (Homo sapiens) (UniProt Q13526); test: qHTS Validation Assay to Find Inhibitors of Pin1 (AID 504536; active = well fitted inhibition curve with a large enough effect in the polarisation, with a control signal flat, not every such curve was filed as active; the % refers to the polarisation; note: potency is the fitted concentration of half-maximal effect)
Outline: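 Fluorescence polarization competition: compounds (titration) displace HiFluor-488-labeled Pin1-1b peptide from Pin1 (0.3 uM final) in pH 7.5 HEPES buffer with DTT, 10 min at room temperature; %Activity normalized to no-enzyme wells, curves fitted.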

[6] = target: Phosphoglycerate kinase, glycosomal (Trypanosoma brucei brucei) (UniProt P07378); test: qHTS Validation Assay to Find Inhibitors of Phosphoglycerate Kinase (AID 504547); note: potency is the fitted concentration of half-maximal effect
Outline: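 PGK activity was coupled to GAPDH (100nM final), which generates the unstable substrate 1,3-bisphosphoglycerate in-well. Reactions ran 60 minutes at room temperature in 100mM TEA pH 7.6, 5mM MgCl2, 0.01% Tween-20, then Kinase-Glo Plus luminescence was read.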

[7] = target: phosphoglycerate mutase (Leishmania major) (UniProt Q4Q090); test: qHTS Validation Assay to Find Inhibitors of Phosphoglycerate Mutase (AID 504548); settings: Potency: inhibition qHTS;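 note: end-point luminescence from Kinase-GloPlus after the PGAM reaction; series mostly up to about 58 µM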
Outline: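 Inhibition of L. major PGAM was assessed by Kinase-GloPlus luminescence following a 45-minute room-temperature reaction with enzyme at 1.25nM final.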

[8] = target: Ubiquitin carboxyl-terminal hydrolase 1 (Homo sapiens) (UniProt O94782); test: Inhibitors of USP1/UAF1: Pilot qHTS (AID 504865); note: nearly all actives have a fitted effect of over 35% in size; note: potency is the fitted concentration of half-maximal effect
Outline: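 USP1/UAF1 complex at 1 nM preincubated 15 min at room temperature with compound, then Ub-Rho substrate added at 150 nM final. Fluorescence (480/540 nm) read kinetically in 50 mM HEPES pH 7.8, 0.5 mM EDTA, 1 mM TCEP, 0.1 mg/ml BSA, 0.01% Tween-20.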

[9] = qHTS for Inhibitors of ATXN expression: Validation of Cytotoxic Assay (AID 588349);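 note: cells exposed to compound for 72 hr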
Outline: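 HEK293, compound dose series, 72 hr / 37 degrees C; viability via CellTiter Glo (intracellular ATP).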

[10] = qHTS for Inhibitors of ATXN expression: Validation (AID 588378); note: series mostly up to about 57 µM; nearly all actives have a fitted effect of over 75% in size
Outline: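 HEK293 cells carrying ATXN2-firefly luciferase reporter, treated with compound 24 h at 37 °C. Viability read first by CellTiter-Fluor (405/525 nm), then reporter expression by Bright-Glo luminescence; controls were a known ATXN2 expression inhibitor and a luciferase inhibitor.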

[11] = target: DNA dC->dU-editing enzyme APOBEC-3G (Homo sapiens) (UniProt Q9HC16); test: qHTS for inhibitors of Vif-A3G interactions: Validation (AID 588379)
Outline: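 HeLa cells stably expressing Vif and A3G-eYFP, 700 cells/well, incubated overnight at 37 deg C, then exposed to compound overnight at 37 deg C. Inhibition of Vif-mediated degradation read as increased yellow fluorescence (Ex 488/Em 500-530) by laser-scanning cytometry.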

Sequence of Ubiquitin carboxyl-terminal hydrolase 1 (Homo sapiens) (O94782 whole entry, looked up): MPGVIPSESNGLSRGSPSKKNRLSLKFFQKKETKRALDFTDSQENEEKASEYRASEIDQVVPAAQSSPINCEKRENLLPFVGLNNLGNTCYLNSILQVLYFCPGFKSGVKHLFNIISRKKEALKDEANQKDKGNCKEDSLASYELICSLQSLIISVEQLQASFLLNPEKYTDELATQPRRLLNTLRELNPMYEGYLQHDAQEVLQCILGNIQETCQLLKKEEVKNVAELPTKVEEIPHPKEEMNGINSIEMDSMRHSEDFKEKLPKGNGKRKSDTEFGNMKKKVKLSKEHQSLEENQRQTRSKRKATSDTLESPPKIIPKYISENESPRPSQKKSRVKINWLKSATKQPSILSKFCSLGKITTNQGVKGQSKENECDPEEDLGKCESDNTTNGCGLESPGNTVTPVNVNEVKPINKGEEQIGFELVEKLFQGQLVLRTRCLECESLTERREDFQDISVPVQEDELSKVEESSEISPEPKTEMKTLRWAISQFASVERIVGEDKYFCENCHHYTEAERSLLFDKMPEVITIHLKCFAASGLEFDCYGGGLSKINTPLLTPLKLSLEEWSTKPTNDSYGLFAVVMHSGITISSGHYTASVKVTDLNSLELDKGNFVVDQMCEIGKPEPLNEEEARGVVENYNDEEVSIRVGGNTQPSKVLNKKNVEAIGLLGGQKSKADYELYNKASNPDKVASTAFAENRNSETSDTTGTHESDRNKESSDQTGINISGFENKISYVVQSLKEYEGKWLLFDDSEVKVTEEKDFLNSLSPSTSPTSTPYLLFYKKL
Sequence of DNA dC->dU-editing enzyme APOBEC-3G (Homo sapiens) (Q9HC16 whole entry, looked up): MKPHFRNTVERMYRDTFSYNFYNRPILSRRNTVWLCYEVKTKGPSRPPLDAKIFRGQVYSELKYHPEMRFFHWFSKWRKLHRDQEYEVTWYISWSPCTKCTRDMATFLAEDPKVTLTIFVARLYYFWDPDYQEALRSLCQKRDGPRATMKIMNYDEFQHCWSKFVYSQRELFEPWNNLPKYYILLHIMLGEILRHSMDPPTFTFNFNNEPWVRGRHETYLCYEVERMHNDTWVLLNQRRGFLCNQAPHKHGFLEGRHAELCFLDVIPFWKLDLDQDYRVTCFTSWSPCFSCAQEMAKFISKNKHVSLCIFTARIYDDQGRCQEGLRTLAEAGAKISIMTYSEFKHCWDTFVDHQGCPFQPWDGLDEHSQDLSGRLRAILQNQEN
Sequence of Phosphoglycerate kinase, glycosomal (Trypanosoma brucei brucei) (P07378 whole entry, looked up): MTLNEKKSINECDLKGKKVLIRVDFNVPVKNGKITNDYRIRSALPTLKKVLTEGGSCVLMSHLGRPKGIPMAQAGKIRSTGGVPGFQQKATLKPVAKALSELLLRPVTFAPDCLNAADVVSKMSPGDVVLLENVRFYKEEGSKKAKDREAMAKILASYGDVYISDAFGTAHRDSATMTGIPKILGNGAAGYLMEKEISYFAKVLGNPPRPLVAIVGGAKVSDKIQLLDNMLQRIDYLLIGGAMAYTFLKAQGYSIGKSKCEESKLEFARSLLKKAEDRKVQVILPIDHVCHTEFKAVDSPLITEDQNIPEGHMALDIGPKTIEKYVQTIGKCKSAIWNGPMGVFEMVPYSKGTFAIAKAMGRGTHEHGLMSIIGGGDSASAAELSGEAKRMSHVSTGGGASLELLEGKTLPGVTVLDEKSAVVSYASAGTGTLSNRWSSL
Sequence of Peptidyl-prolyl cis-trans isomerase NIMA-interacting 1 (Homo sapiens) (Q13526 whole entry, looked up): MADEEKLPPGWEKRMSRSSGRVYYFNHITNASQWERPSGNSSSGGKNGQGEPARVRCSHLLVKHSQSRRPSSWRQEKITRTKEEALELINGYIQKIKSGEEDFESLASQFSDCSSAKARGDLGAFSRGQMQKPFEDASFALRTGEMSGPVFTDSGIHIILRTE
Sequence of phosphoglycerate mutase (Leishmania major) (Q4Q090 1-553): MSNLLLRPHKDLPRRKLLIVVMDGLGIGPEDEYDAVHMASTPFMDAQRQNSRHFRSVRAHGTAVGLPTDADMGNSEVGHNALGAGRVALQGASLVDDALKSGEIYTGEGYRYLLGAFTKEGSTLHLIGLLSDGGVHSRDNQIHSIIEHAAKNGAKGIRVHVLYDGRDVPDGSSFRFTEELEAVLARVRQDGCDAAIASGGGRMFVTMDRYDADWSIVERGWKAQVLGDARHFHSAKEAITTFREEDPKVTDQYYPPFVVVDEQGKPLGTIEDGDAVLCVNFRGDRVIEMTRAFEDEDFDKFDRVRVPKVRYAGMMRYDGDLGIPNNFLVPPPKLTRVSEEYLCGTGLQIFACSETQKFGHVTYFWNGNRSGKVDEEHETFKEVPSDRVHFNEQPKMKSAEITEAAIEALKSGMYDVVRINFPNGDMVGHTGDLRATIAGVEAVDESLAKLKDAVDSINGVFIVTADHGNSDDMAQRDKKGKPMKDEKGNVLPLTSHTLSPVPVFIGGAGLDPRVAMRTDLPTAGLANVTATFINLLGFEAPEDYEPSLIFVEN
Sequence of Galactokinase (Homo sapiens) (P51570 whole entry, looked up): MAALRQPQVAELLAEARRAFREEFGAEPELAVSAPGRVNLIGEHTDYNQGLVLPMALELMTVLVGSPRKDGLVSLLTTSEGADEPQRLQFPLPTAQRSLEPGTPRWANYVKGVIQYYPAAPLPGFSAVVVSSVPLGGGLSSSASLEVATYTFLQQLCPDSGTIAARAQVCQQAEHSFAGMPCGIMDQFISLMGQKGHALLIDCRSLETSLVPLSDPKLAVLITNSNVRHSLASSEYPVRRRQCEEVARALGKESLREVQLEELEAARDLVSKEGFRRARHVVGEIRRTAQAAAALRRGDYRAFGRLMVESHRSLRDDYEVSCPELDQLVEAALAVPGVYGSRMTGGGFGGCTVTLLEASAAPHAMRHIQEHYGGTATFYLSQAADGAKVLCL

SMILES	Potency [1]	viability change [1] [%]	outcome [2]	Potency [3]	Potency [4]	Potency [5]	Potency [6]	Potency [7]	Potency [8]	Potency [9]	Potency [10]	Potency [11]
COc1cc(C(O)CO)ccc1O (stereo unspecified)	inactive	3.88	inactive	inactive	inactive	inactive	inactive	inactive	inactive	inactive	inactive	–
COc1ccccc1N1CCN(CCCCNC(=O)c2ccc3ccccc3c2)CC1	inactive	4.82	inactive	inactive	inactive	inactive	inactive	inactive	inactive	inactive	inactive	–
OC1(c2ccc(Cl)cc2)CCN(Cc2c[nH]c3ccccc23)CC1	inactive	-2.32	inactive	inactive	inactive	inactive	inactive	inactive	inactive	inactive	–	inactive
O=C1OC(=O)C2C3CCC(O3)C12 (stereo unspecified)	inactive	-3.78	inactive	inactive	inactive	inactive	inactive	inactive	inactive	inactive	inactive	inactive
NC(=O)c1cc[n+](CC2=C(C(=O)O)N3C(=O)[C@@H](NC(=O)[C@@H](c4ccccc4)S(=O)(=O)[O-])[C@H]3SC2)cc1	inactive	3.59	inactive	inactive	inactive	9.53 µM (active)	inactive	inactive	inactive	inactive	inactive	–
Nn1nnc2ccccc21	inactive	-0.567	inactive	inactive	inactive	inactive	inactive	inactive	inactive	inactive	inactive	–
NCC(O)c1ccc(O)c(O)c1 (stereo unspecified)	inactive	3.36	inactive	inactive	inactive	inactive	4.78 µM (active)	inactive	inactive	inactive	inactive	–
CC(=O)N[C@@H](Cc1c[nH]c2ccccc12)C(=O)OCc1cc(C(F)(F)F)cc(C(F)(F)F)c1	inactive	0.548	inactive	inactive	inactive	inactive	inactive	inactive	20 µM (active)	inactive	inactive	inactive
CNC(=O)c1cc2c(cn1)[nH]c1ccccc12	inactive	-3.36	inactive	inactive	inactive	inactive	inactive	inactive	inactive	inactive	inactive	inactive
COC(=O)[C@H](NC(=O)c1cc(-c2ccccc2)nc2ccccc12)c1ccccc1	inactive	-11.1	inactive	inactive	inactive	inactive	inactive	inactive	inactive	inactive	–	inactive
NC(N)=N[C@@H](CCC(=O)O)C(=O)O	inactive	6.59	inactive	inactive	inactive	inactive	inactive	inactive	inactive	inactive	inactive	–
O=C(O)c1cccnc1C(=O)O	inactive	1.3	inactive	inactive	inactive	inactive	inactive	inactive	inactive	inactive	inactive	inactive
O=C(OCCN1CCOCC1)C1(c2ccccc2)CCCCC1	inactive	-0.582	inactive	inactive	inactive	inactive	inactive	inactive	inactive	inactive	inactive	inactive
Nc1ccc(-c2nc3ccc(-c4nc5ccc(N)cc5[nH]4)cc3[nH]2)cc1	inactive	-10.2	inactive	inactive	inactive	inactive	inactive	inactive	50.1 µM (active)	inactive	inactive	–
COCc1nc2c([nH]1)c(=O)n(C)c(=O)n2CC(C)C	inactive	1.53	inactive	inactive	inactive	inactive	inactive	inactive	inactive	inactive	–	inactive
CC[N+](CC)(CC)CC(=O)Nc1c(C)cccc1C	inactive	-3.66	inactive	inactive	inactive	inactive	inactive	inactive	inactive	inactive	inactive	inactive
COc1ccccc1N1CCN(CCCCN2C(=O)c3ccccc3C2=O)CC1	inactive	4.76	inactive	inactive	inactive	inactive	inactive	inactive	inactive	inactive	inactive	inactive
COc1ccc(CCN(C)CCc2ccc(OC)c(OC)c2)cc1OC	inactive	4.35	inactive	inactive	inactive	inactive	inactive	inactive	inactive	inactive	–	inactive
CC(C)Cn1c(=O)n(C)c(=O)c2[nH]cnc21	inactive	1.08	inactive	inactive	inactive	inactive	inactive	inactive	inactive	inactive	inactive	–
O=[N+]([O-])c1cccc2c(Br)[nH]nc12	inactive	2.48	inactive	inactive	inactive	inactive	inactive	inactive	inactive	inactive	inactive	inactive
C#CC(N)CCC(=O)O (stereo unspecified)	inactive	2.08	inactive	inactive	inactive	inactive	inactive	inactive	inactive	inactive	inactive	–
CSC(=N)N	inactive	-21.7	inactive	inactive	inactive	inactive	inactive	inactive	inactive	inactive	inactive	inactive
